Measurements: the supplement of paper PMC13380429

Experiments:
[1] = tested on: Vero E6 infected with SARS-CoV-2; experiment: morphology score (similarity to uninfected cells); higher = more like uninfected cells; conditions: 24 h
[2] = tested on: Vero E6 infected with SARS-CoV-2; experiment: SARS-CoV-2 infection rate relative to infected DMSO; higher = more infection, active = 60 or less; conditions: 24 h

Compound: COc1ccc(CNCc2cccc3ccccc23)cc1 (10 µM)
- morphology score [1]: 0.0641
- SARS-CoV-2 infection rate [2]: 105% (inactive)

Compound: CNC(=O)c1cc(Oc2ccc(NC(=O)Nc3ccc(Cl)c(C(F)(F)F)c3)cc2)ccn1 [sorafenib] (0.833333 µM)
- morphology score [1]: -0.246
- SARS-CoV-2 infection rate [2]: 118% (inactive)

Compound: O=C1NC(=O)C(c2ccccc2[N+](=O)[O-])=C1Nc1ccc(O)c(Cl)c1 (10 µM)
- morphology score [1]: -0.00184
- SARS-CoV-2 infection rate [2]: 114% (inactive)

Compound: CCCCCCc1ccc(O)cc1O.Nc1c2ccccc2nc2ccccc12 [acrisorcin] (0.833333 µM)
- morphology score [1]: 0.293
- SARS-CoV-2 infection rate [2]: 97% (inactive)

Compound: Oc1cc(O)c(Cl)cn1 [gimeracil] (10 µM)
- morphology score [1]: 0.103
- SARS-CoV-2 infection rate [2]: 107% (inactive)

Compound: CC(C)(C)CCN1C[C@@H]2[C@@H](CNC(=O)c3cc(Cl)cc(Cl)c3)[C@@H]2C1 (10 µM)
- morphology score [1]: 0.324
- SARS-CoV-2 infection rate [2]: 86% (inactive)

Compound: OCCN1CCN(CC/C=C2/c3ccccc3Sc3ccc(C(F)(F)F)cc32)CC1 [flupentixol] (10 µM)
- morphology score [1]: 0.506
- SARS-CoV-2 infection rate [2]: 79% (inactive)

Compound: CCN(CC)C(=S)SSC(=S)N(CC)CC [disulfiram] (10 µM)
- morphology score [1]: 0.548
- SARS-CoV-2 infection rate [2]: 23% (active)

Compound: COc1ccc(-c2coc3cc(O)ccc3c2=O)cc1 [formononetin] (10 µM)
- morphology score [1]: 0.158
- SARS-CoV-2 infection rate [2]: 106% (inactive)

Compound: Nc1nonc1/C(=N/O)Nc1ccc(F)c(Cl)c1 (10 µM)
- morphology score [1]: 0.043
- SARS-CoV-2 infection rate [2]: 112% (inactive)

Compound: CCCCCS(=O)(=O)CCCCCCCCCCn1c(-c2ccc(O)cc2)c(C)c2cc(O)ccc21 (0.833333 µM)
- morphology score [1]: 0.00616
- SARS-CoV-2 infection rate [2]: 102% (inactive)

Compound: CC(CCc1ccc(O)cc1)NCC(O)c1ccc(O)cc1 (centres undefined) [ractopamine] (10 µM)
- morphology score [1]: -0.0659
- SARS-CoV-2 infection rate [2]: 111% (inactive)
